PAFAH2 FP inh: inhibitors of human PAFAH2. recombinant PAFAH2, FP-rhodamine activity probe, fluorescence polarization. inhibition, % at 3.39 µM. actives 0.99% (n = 340,000). AID 492956;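 active = inhibition above the mean over all tested compounds plus 3 SD, cut at about 30% in these data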;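 note: inhibitors block probe labeling of enzyme so polarization drops; 0% = enzyme with DMSO and 100% = wells lacking PAFAH2 protein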
Rin1 Abl inh: blocks binding of human Rin1 to Abl | AID 588664 | actives 0.4% (n = 360,000) | TR-FRET Rin1/Abl binding, biochemical | inhibition, % at 7.35 µM | P00519+Q13671; in the data active = inhibition above about 5%, passing the limit was not always enough
E coli Lon inh: E. coli protease La inhibition; P0A9M0; purified E. coli Lon protease, fluorescence polarization; inhibition, % at 7.94 µM; actives 0.42% (n = 360,000); AID 602123; in the data active = inhibition above about 13%, passing the limit was not always enough;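 note: 0% = enzyme with probe and DMSO and 100% = no enzyme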
PAFAH1B2 FP inh: inhibitors of human PAFAH1B2. P68402. inhibition, % at 3.39 µM. recombinant PAFAH1B2, FP-rhodamine activity probe, fluorescence polarization. actives 1.2% (n = 340,000). AID 492953;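 active = inhibition above the mean of all tested compounds plus 3 SD, cut at about 24% in these data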;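 note: 0% = enzyme with DMSO and 100% = wells lacking PAFAH1B2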
Target sequence (P68402 whole entry, looked up): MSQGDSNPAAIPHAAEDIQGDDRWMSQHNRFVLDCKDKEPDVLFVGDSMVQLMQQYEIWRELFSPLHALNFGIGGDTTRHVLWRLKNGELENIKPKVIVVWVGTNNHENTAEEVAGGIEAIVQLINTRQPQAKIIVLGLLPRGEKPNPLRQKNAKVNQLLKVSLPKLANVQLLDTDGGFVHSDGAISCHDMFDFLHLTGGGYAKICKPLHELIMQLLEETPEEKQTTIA
pPAFAH FP inh: inhibitors of human plasma PAF acetylhydrolase (pPAFAH) | actives 1.5% (n = 330,000) | AID 463082 | Q13093 | inhibition, % at 3.39 µM | recombinant pPAFAH, FP-rhodamine probe fluorescence polarization;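 active = inhibition above the mean inhibition across the screen plus 3 SD, cut at about 25% in these data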;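 note: inhibitors block binding of the rhodamine activity-based probe so polarization drops; 0% = enzyme with DMSO and 100% = wells lacking pPAFAH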
PAFAH1B3 FP inh: PAFAH1B3 (human) inhibition. Q15102. recombinant PAFAH1B3, FP-rhodamine probe, fluorescence polarization. inhibition, % at 3.39 µM. actives 0.28% (n = 340,000). AID 492972;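 active = inhibition above the screen-wide average of all tested compounds plus 3 SD, cut at about 25% in these data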;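 note: 0% = enzyme with DMSO only and 100% = wells lacking PAFAH1B3 protein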
Target sequence (Q15102 whole entry, looked up): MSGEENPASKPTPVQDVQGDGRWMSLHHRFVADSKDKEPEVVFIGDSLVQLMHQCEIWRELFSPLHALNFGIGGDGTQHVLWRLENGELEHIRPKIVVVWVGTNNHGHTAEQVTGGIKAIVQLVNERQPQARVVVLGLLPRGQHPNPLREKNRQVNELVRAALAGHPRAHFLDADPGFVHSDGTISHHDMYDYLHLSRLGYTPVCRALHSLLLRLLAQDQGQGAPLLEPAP
eLon confirm: confirmation of E. coli Lon protease inhibitors | shares compounds with E coli Lon inh | purified E. coli Lon, fluorescence polarization | inhibition, % at 7.94 µM | actives 31% (n = 1,400); in the data active = inhibition above about 16%;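 note: 0% = enzyme with probe and DMSO and 100% = no enzyme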
An asterisk follows results filed as active; nt = no result shown; + = active, no number. Sampled rows, rich in hits. Any-hit rate of the full collection: about 3.1%.

SMILES	PAFAH2 FP inh	Rin1 Abl inh	E coli Lon inh	PAFAH1B2 FP inh	pPAFAH FP inh	PAFAH1B3 FP inh	eLon confirm
O=C(COc1ccccc1)Nc1ccc(Cl)cn1	-1	3	-1	2	-2	3	nt
COc1ccc(OC)c(CN2CCN(c3ccccc3OC)CC2)c1	-2	4	17*	0	24	5	4
c1cc2ccc3ccc(CN4CCOCC4)c4ccc(c1)c2c34	0	-2	17*	4	0	3	2
Cc1cc(C)c2c(CN3CCCC3)cc(=O)oc2c1	nt	0	-8	nt	nt	nt	nt
O=C(c1ccccc1)c1ccc(C(=O)N2CCN(c3ccccc3Cl)CC2)cc1	10	2	18*	7	9	12	5
CCN1CC=C2C(C#N)=C(N)C(C#N)(C#N)C(c3cc(Cl)ccc3Cl)C2C1 (configuration not stated)	-3	0	28*	5	18	10	-4
CN(C)C(=O)CCc1ccc2c3c([nH]c2c1)[C@]1(C)[C@@H](C(=O)N2CCOCC2)C[C@H](CC(=O)NCCC2=CCCCC2)C(=O)N1CC3	2	-5	6	6	3	11	nt
CN(C)/C=N/NC(=O)c1ccccc1	-2	-1	-3	-2	-3	8	nt
O=C(OCc1ccc(Br)cc1)c1cc([N+](=O)[O-])ccc1N1CCOCC1	nt	-4	1	nt	nt	nt	nt
Cc1ccc(CNS(=O)(=O)c2ccc(Cl)s2)cc1	nt	0	-3	nt	nt	nt	nt
COC(=O)N1CCCC(c2cc(C(=O)Nc3ccccc3Cl)no2)C1 (configuration not stated)	nt	-3	52*	nt	nt	nt	1
COc1ccccc1N1CCN(C2CCCCC2NS(=O)(=O)c2ccc(Cl)cc2)CC1 (configuration not stated)	3	-2	25*	1	2	-1	-4
CC(=O)N1CCN(S(=O)(=O)c2ccc(S(=O)(=O)N3CCCC(C)C3)cc2)CC1 (configuration not stated)	-13	-1	22*	9	5	1	-14
O=c1c2ccccc2sn1-c1nccs1	nt	-2	22*	nt	nt	nt	20*
CCC(C)(C)NC(=O)C(c1cccc(OC)c1OC)N(C(=O)CCC(=O)Nc1cc(C)on1)C(C)C (configuration not stated)	13	3	21*	9	1	2	5
O=C(Cc1cccs1)NCCn1ccc2ccccc21	-2	-3	19*	4	2	3	-5
O=Cc1c(N2CCN(c3ccccc3)CC2)nc2ccccn2c1=O	-5	-4	-1	1	1	-2	nt
COc1ccc2c(-c3ccccc3)cc(=S)[nH]c2c1	-1	-2	-1	2	6	1	nt
CCC(C)(C)C(=O)Nc1ncc(S(=O)(=O)c2ccc([N+](=O)[O-])cc2)s1	2	-5	-1	9	-4	6	nt
CCCCC(c1nc2ccccc2[nH]1)n1c(=O)c(-c2ccccc2)nc2cc(C)c(C)cc21 (configuration not stated)	nt	2	4	nt	nt	nt	nt
CC[C@H](C)[C@H](NC(=O)OCc1ccccc1)C(=O)OCC(=O)Nc1ccc(N2CCOCC2)cc1	4	4	-11	7	10	-2	nt
Cc1ccc(NS(=O)(=O)c2cc([N+](=O)[O-])ccc2NNC(=S)Nc2cc(C)ccc2C)c(C)c1	17	-1	-27	2	23	3	nt
CCCSc1nc(O)c(C2OC(=O)c3c2ccc(OC)c3OC)c(=O)n1C (configuration not stated)	1	-2	9	0	-2	0	nt
C=CCN(C(=O)COc1ccccc1)c1nnc(-c2ccncc2)s1	1	1	18*	-4	1	1	-8
C=CCn1c(-c2ccccn2)n[nH]c1=S	nt	-3	9	nt	nt	nt	nt
SMILES	PAFAH2 FP inh	Rin1 Abl inh	E coli Lon inh	PAFAH1B2 FP inh	pPAFAH FP inh	PAFAH1B3 FP inh	eLon confirm
Cc1ccc(-n2cc(CNCCN3CCOC3=O)c(-c3cccc(C)c3)n2)cc1	-10	2	16*	-1	4	4	-7
COc1ccc(CN(C(C)=O)c2ccccc2C(=O)O)cc1	0	1	-2	-1	-2	8	nt
Cc1noc(C)c1CSCC(=O)NCCN1C(=O)S/C(=C\c2ccccc2F)C1=O	1	-3	-4	-1	4	-1	nt
CC1(C)CC2(CC(c3ccc(F)cc3)c3ccc(O)cc3O2)NC(=S)N1 (configuration not stated)	1	0	2	12	1	-1	nt
COc1ccccc1N(C)S(=O)(=O)c1ccc(C)c(C(=O)NC(C)c2ccccn2)c1 (configuration not stated)	0	2	-2	10	10	-2	nt
Cc1ccc(S(=O)(=O)N2CCN(C(=O)c3cc4c(s3)CCCC4)CC2)cc1	5	4	-9	2	2	8	nt
O=C(Nc1cccc(C(=O)N2CCCCC2)c1)C1CCCC1	-5	-2	16*	4	nt	7	-6
CCOC(=O)C1=CC[C@]2(C)c3c(c4ccccc4n3C)C(=O)C1N2C	9	-1	-3	2	2	14	nt
CC1(C)CC(=O)C2=C(C1)Nc1ccccc1NC2c1ccccc1F (configuration not stated)	-1	0	34*	12	-2	1	2
COc1cccc(NC(=O)CN(C)C(=O)Cc2n[nH]c(=O)c3ccccc23)c1	0	-2	19*	5	6	-3	-6
Cc1cccc(C)c1NC(=O)COC(=O)c1c2c(nc3ccccc13)/C(=C\c1ccc3c(c1)OCO3)CCC2	-27	-11	+	-6	16	1	74*
CCOC(=O)N1CCN(Cc2nc(N)nc(Nc3ccc(C)cc3C)n2)CC1	-5	0	0	3	4	5	nt
COc1ccc(OC)c(CN2CCCCCC2)c1	4	2	21*	-1	0	-3	121*
CCOc1ccccc1N1CCN(C(=O)c2cn(CC3CCCCC3)nn2)CC1	0	-1	-18	-4	nt	0	nt
COC(=O)c1c(=O)n(O)c2ccc(OC)cc2[n+]1[O-]	3	0	142*	7	2	4	88*
COC(=O)c1[nH]c2cccc(OC)c2c1NC(=O)CCN1CCN(c2ccccc2OC)CC1	3	-2	21*	3	-1	9	6
Clc1ccc(N=NN2CCOCC2)cc1	1	2	19*	6	-2	7	4
COc1ccccc1N1CCN(C(=O)c2cccc(S(=O)(=O)N3CCCCCC3)c2)CC1	2	1	9	-1	4	5	nt
COc1ccccc1NC(=O)COC(=O)c1ccccc1C(=O)N1CCN(c2ccccc2)CC1	-2	1	24*	0	-2	12	5
N#CC1=C(N)Oc2ccc3ccc(O)cc3c2C1c1ccsc1 (configuration not stated)	98*	3	+	93*	nt	114*	+

High-throughput results (PubChem)
